Measurements as given in the supplement of paper PMC6607015.
Structures can show the parent of a compound that is named as a salt.

What was measured:
Details in all cases: compound concentration in added solution (µM; 5 µl added to 20 µl cells): 10; 18 h
A431 [1] = test: LBPA endosome anti-LBPA integrated intensity (sum per cell), Z-score; higher = more LBPA staining
Method in brief: (§1)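 After 18 h on 5 µl of 10 µM compound solution in duplicate 384-well imaging plates, HeLa MZ or A431 cells, seeded at 3,500 per well in 20 µl, were fixed with 4% PFA. They were then labelled with 6C4 anti-LBPA antibody, filipin, propidium iodide and CellTracker green, and four 20× fields were recorded per well. Integrated LBPA or filipin intensity per cell, whole-cell or within LBPA endosomes, came from MetaXpress segmentation and was normalised to Z-scores in AcuityXpress.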

HeLa MZ [2] = test: as above
Method in brief: as §1

A431 [3] = test: whole-cell filipin (free cholesterol) integrated intensity, Z-score; higher = more cholesterol staining
Method in brief: as §1

HeLa MZ [4] = test: as above
Method in brief: as §1

A431 [5] = test: filipin (cholesterol) integrated intensity within LBPA endosomes, Z-score; higher = more cholesterol in LBPA endosomes
Method in brief: as §1

HeLa MZ [6] = test: as above
Method in brief: as §1

| SMILES | LBPA endosome anti-LBPA integrated intensity (z-score) (A431 [1]) | LBPA endosome anti-LBPA integrated intensity (z-score) (HeLa MZ [2]) | whole-cell filipin (z-score) (A431 [3]) | whole-cell filipin (z-score) (HeLa MZ [4]) | filipin (z-score) (A431 [5]) | filipin (z-score) (HeLa MZ [6]) |
| --- | --- | --- | --- | --- | --- | --- |
| COc1ccccc1Oc1c(NS(=O)(=O)c2ccc(C(C)(C)C)cc2)nc(-c2ncccn2)nc1OCCO [Bosentan] | -0.54 | -0.445 | -0.199 | 0.0121 | -0.493 | -0.438 |
| CC(=O)Oc1ccccc1C(=O)O [Acetylsalicylic acid] | -0.437 | -1.33 | -0.0786 | -0.536 | -0.409 | -0.51 |
| O=C(NCCN1CCOCC1)c1ccc(Cl)cc1 [Moclobemide] | -0.577 | -0.12 | -0.751 | -0.413 | -0.499 | -0.447 |
| CCOC(=O)[C@H](CCc1ccccc1)N[C@@H](C)C(=O)N1[C@H](C(=O)O)C[C@@H]2CCC[C@@H]21 [Ramipril] | -0.401 | -1.57 | -0.0336 | -0.633 | -0.446 | -0.529 |
| CC(C)(S)[C@@H](N)C(=O)O [Penicillamine] | -0.535 | -0.589 | -0.551 | -0.607 | -0.469 | -0.553 |
| O=C(NCC1CCCCN1)c1cc(OCC(F)(F)F)ccc1OCC(F)(F)F (stereo not drawn) [Flecainide acetate] | 0.848 | 1.72 | 1.08 | 0.76 | 0.948 | 0.836 |
| NS(=O)(=O)c1cc2c(cc1C(F)(F)F)NCNS2(=O)=O [Hydroflumethiazide] | -0.486 | -0.967 | -0.738 | -0.664 | -0.455 | -0.522 |
| CCN[C@H]1C[C@H](C)S(=O)(=O)c2sc(S(N)(=O)=O)cc21 [Dorzolamide hydrochloride] | -0.573 | -0.633 | 0.0896 | 0.22 | -0.481 | -0.217 |
| CC(=O)OCC(=O)NCCCOc1cccc(CN2CCCCC2)c1 [Roxatidine Acetate HCl] | -0.585 | -0.0177 | -0.731 | -0.282 | -0.524 | -0.38 |
| Clc1ccc(CO/N=C(\Cn2ccnc2)c2ccc(Cl)cc2Cl)c(Cl)c1 [Oxiconazole Nitrate] | 0.391 | 1.11 | 1.4 | 1.62 | 0.64 | 0.784 |
| NS(=O)(=O)c1cc(C(=O)O)c(NCc2ccco2)cc1Cl [Furosemide] | -0.539 | -0.705 | -0.993 | -0.823 | -0.572 | -0.492 |
| CC(=O)OCC(=O)[C@@]12N=C(C)O[C@@H]1C[C@H]1[C@@H]3CCC4=CC(=O)C=C[C@]4(C)[C@H]3[C@@H](O)C[C@@]12C [Deflazacort] | -0.192 | 0.385 | 0.137 | 0.444 | -0.208 | -0.207 |
| CC(=O)CC(c1ccccc1)c1c(O)c2ccccc2oc1=O (stereo not drawn) [Warfarin] | -0.409 | 0.393 | 0.206 | 0.0343 | -0.461 | -0.372 |
| Clc1ccc(C(Cn2ccnc2)OCc2c(Cl)cccc2Cl)c(Cl)c1 (stereo not drawn) [Isoconazole] | -0.0559 | 1.26 | -0.00171 | -0.264 | 0.0343 | 0.0567 |
| CC(=O)OCC(=O)[C@@]12OC3(CCCC3)O[C@@H]1C[C@H]1[C@@H]3CCC4=CC(=O)C=C[C@]4(C)[C@@]3(F)[C@@H](O)C[C@@]12C [Amcinonide] | -0.0445 | 0.215 | 0.476 | 0.977 | -0.0127 | 0.16 |
| c1ccc2c(c1)CCCC2C1=NCCN1 (stereo not drawn) [Tetrahydrozoline hydrochloride] | -0.429 | 1.07 | -0.35 | 0.315 | -0.366 | 0.0856 |
| Cc1ccccc1N1C(=O)c2cc(S(N)(=O)=O)c(Cl)cc2NC1C (stereo not drawn) [Metolazone] | -0.495 | -0.0744 | -0.881 | 0.441 | -0.436 | -0.348 |
| CCOC(=O)[C@H](CCc1ccccc1)N[C@@H](C)C(=O)N1Cc2ccccc2C[C@H]1C(=O)O [Quinapril HCl] | -0.508 | -0.151 | -0.267 | -0.543 | -0.453 | -0.577 |
| Clc1ccc(COC(Cn2ccnc2)c2ccc(Cl)cc2Cl)c(Cl)c1 (stereo not drawn) [Miconazole] | 0.0492 | 1.55 | 0.107 | 0.176 | -0.0467 | 0.514 |
| O=C(O)c1cc(=O)c2c(OCC(O)COc3cccc4oc(C(=O)O)cc(=O)c34)cccc2o1 [Cromolyn disodium salt] | -0.474 | -0.0857 | -0.438 | -0.156 | -0.425 | -0.474 |
| C[C@]12CCC(=O)C=C1CC[C@@H]1[C@@H]2[C@@H](O)C[C@@]2(C)[C@H]1CC[C@]2(O)C(=O)CO [Hydrocortisone base] | -0.41 | -0.249 | -0.675 | -0.6 | -0.327 | -0.44 |
| COc1cc(C(=O)NS(=O)(=O)c2ccccc2C)ccc1Cc1cn(C)c2ccc(NC(=O)OC3CCCC3)cc12 [Zafirlukast] | -0.518 | -0.847 | -0.458 | -0.494 | -0.486 | -0.569 |
| CCC[C@@H]1C[C@@H](C(=O)N[C@@H]([C@H]2O[C@H](SC)[C@H](O)[C@@H](O)[C@H]2O)[C@H](C)Cl)N(C)C1 [Clindamycin hydrochloride] | -0.543 | -0.18 | -0.979 | -0.574 | -0.567 | -0.563 |
| CO[C@@]1(NC(=O)C(C(=O)O)c2ccc(O)cc2)C(=O)N2C(C(=O)O)=C(CSc3nnnn3C)CO[C@@H]21 (stereo partly drawn) [Moxalactam disodium salt] | -0.477 | 0.127 | -0.129 | 0.413 | -0.413 | -0.25 |

| SMILES | LBPA endosome anti-LBPA integrated intensity (z-score) (A431 [1]) | LBPA endosome anti-LBPA integrated intensity (z-score) (HeLa MZ [2]) | whole-cell filipin (z-score) (A431 [3]) | whole-cell filipin (z-score) (HeLa MZ [4]) | filipin (z-score) (A431 [5]) | filipin (z-score) (HeLa MZ [6]) |
| --- | --- | --- | --- | --- | --- | --- |
| CC(C)(Oc1ccc(C2CC2(Cl)Cl)cc1)C(=O)O (stereo not drawn) [Ciprofibrate] | -0.486 | -0.255 | -0.125 | -0.278 | -0.419 | -0.482 |
| CCOC(=O)n1ccn(C)c1=S [Carbimazole] | -0.395 | 0.106 | -0.405 | -0.308 | -0.513 | -0.531 |
| CN(C)CCC(c1ccccc1)c1ccccn1 (stereo not drawn) [Pheniramine maleate] | -0.513 | 0.0628 | -0.745 | -0.51 | -0.53 | -0.436 |
| CCCNC(C)(C)COC(=O)c1ccccc1 [Meprylcaine hydrochloride] | -0.522 | -0.427 | -0.299 | -0.094 | -0.429 | -0.419 |
| CCN1CCN(C(=O)N[C@@H](C(=O)N[C@@H]2C(=O)N3C(C(=O)O)=C(CSc4nnnn4C)CS[C@H]23)c2ccc(O)cc2)C(=O)C1=O [Cefoperazone dihydrate] | -0.512 | -0.941 | -0.712 | -0.226 | -0.522 | -0.518 |
| CCC(Cc1c(I)cc(I)c(N)c1I)C(=O)O (stereo not drawn) [Iopanoic acid] | -0.521 | -0.571 | -0.348 | -0.587 | -0.484 | -0.466 |
| C[N+](C)(CCOc1ccccc1)Cc1ccccc1.O=C([O-])c1cc2ccccc2cc1O [Bephenium hydroxynaphthoate] | -0.418 | 0.146 | -0.383 | -0.145 | -0.456 | -0.371 |
| CCCC(C(=O)OCCN(CC)CC)(c1ccccc1)c1ccccc1 [Proadifen hydrochloride] | 2.78 | 2.82 | 2.1 | -0.192 | 2.21 | 1.12 |
| CC(C)NCC(O)c1ccc(O)c(O)c1 (single isomer, unassigned; (+)) [(+)-Isoproterenol (+)-bitartrate salt] | -0.327 | 0.363 | -0.262 | -0.346 | -0.516 | -0.475 |
| N=C(N)NC(=O)Cc1c(Cl)cccc1Cl [Guanfacine hydrochloride] | -0.503 | 0.0887 | -0.556 | 0.368 | -0.462 | 0.00861 |
| COc1ccc(Cl)cc1C(=O)NCCc1ccc(S(=O)(=O)NC(=O)NC2CCCCC2)cc1 [Glibenclamide] | -0.686 | -1.35 | -0.573 | 0.104 | -0.559 | -0.567 |
| CC(C(=O)O)c1ccc(-c2ccccc2)c(F)c1 (stereo not drawn) [Flurbiprofen] | -0.227 | 0.0649 | 0.155 | -0.426 | -0.328 | -0.513 |
| CCCCN1CCCCC1C(=O)Nc1c(C)cccc1C (stereo not drawn) [Bupivacaine hydrochloride] | -0.317 | -0.117 | -0.729 | -0.969 | -0.543 | -0.511 |
| CN(Cc1cc(Br)cc(Br)c1N)C1CCCCC1 [Bromhexine hydrochloride] | -0.251 | -1.52 | 0.328 | -0.199 | -0.159 | -0.552 |
| C[C@H]1C[C@@H]2[C@H]([C@@H](O)C[C@@]3(C)[C@H]2CC[C@]3(O)C(=O)CO)[C@@]2(C)C=CC(=O)C=C12 [Methylprednisolone, 6-alpha] | -0.113 | 0.0903 | -0.236 | -0.329 | -0.297 | -0.497 |
| Cn1c(=O)c2c(ncn2CCO)n(C)c1=O [Etofylline] | -0.487 | -1.05 | -0.938 | -1.17 | -0.451 | -0.58 |
| CC1CC(OC(=O)C(O)c2ccccc2)CC(C)(C)N1C (stereo not drawn) [Eucatropine hydrochloride] | -0.612 | -0.981 | -0.351 | -0.392 | -0.513 | -0.342 |
| O=C(c1ccc(OCCN2CCCCC2)cc1)c1c(-c2ccc(O)cc2)sc2cc(O)ccc12 [Raloxifene hydrochloride] | 2.74 | 1.35 | 1.48 | 2.28 | 3.61 | 5.61 |
| CCN(CC)C(C)CN1c2ccccc2Sc2ccccc21 (stereo not drawn) [Ethopropazine hydrochloride] | 3.1 | 5.78 | 2.83 | 2.95 | 2.11 | 1.8 |
| COc1cc(C(=O)NCc2ccc(OCCN(C)C)cc2)cc(OC)c1OC [Trimethobenzamide hydrochloride] | -0.218 | -0.274 | -0.94 | -0.877 | -0.32 | -0.334 |
| C=CC1=C(C(=O)O)N2C(=O)[C@@H](NC(=O)/C(=N\OCC(=O)O)c3csc(N)n3)[C@H]2SC1 [Cefixime] | -0.497 | -0.00426 | -0.828 | -0.585 | -0.573 | -0.64 |
| COc1ccc2c(c1)c(CC(=O)OCC(=O)O)c(C)n2C(=O)c1ccc(Cl)cc1 [Acemetacin] | -0.545 | -0.702 | -1.02 | -0.542 | -0.556 | -0.644 |
| C[C@@](Cc1ccc(O)c(O)c1)(NN)C(=O)O [Carbidopa] | -0.613 | -0.537 | -0.771 | -0.705 | -0.551 | -0.634 |
| COCCCC/C(=N\OCCN)c1ccc(C(F)(F)F)cc1 [Fluvoxamine maleate] | 0.482 | 2.11 | 1.69 | 0.282 | 0.839 | 0.935 |
